According to ChEMBL document CHEMBL4513216, “Probing the Open Global Health Chemical Diversity Library for Multistage-Active Starting Points for Next-Generation Antimalarials” (ACS Infect Dis, 2020):
Hit rate of the full screen: of about 69,000 compounds, about 8,600 (12%) showed an effect of 50% or more. What follows is part of a selection rich in strong results, with near analogues and random picks from the rest.

Test system: Plasmodium berghei
Assay: Screen against P. berghei liver stage (PbLuc), transformed with Luciferase, at 10uM
Assay type: functional, HepG2
Details: tested at 10 uM

Row | SMILES | INHIBITION
1 | O=C(NCC1CCCO1)c1nc2c(s1)CCCN2CC1CC1 (configuration not stated) | -14.2%
2 | CC[C@H](C)[C@H](N)C(=O)Nc1nc(-c2cnc(N(C)C)nc2)cs1 | 21.9%
3 | Cc1cc(C(=O)N2CCn3c(COCC4CCCC4)cnc3C2C)on1 (configuration not stated) | 37.3%
4 | CC(CO)NC(=O)c1ccc2[nH]/c(=N\S(C)(=O)=O)sc2c1 (configuration not stated) | 4.93%
5 | COCC(=O)N1CCC([C@@H]2C[C@H](C(F)(F)F)n3nc(C)cc3N2)CC1 | -6.92%
6 | Cc1ccc(-c2nc(CNC3CCc4ncnn4C3)no2)cc1 (configuration not stated) | 0.411%
7 | C/N=C1/c2cc3cc(OC)ccc3n2CCN1Cc1ccccc1 | 67.6%
8 | NC(=O)c1cccc(OCC(=O)N2CCCC(n3ccnc3)C2)c1 (configuration not stated) | 36.1%
9 | C[C@H](NC(=O)N1CCC(Cc2ccccc2)CC1)C(=O)O | 27.5%
10 | CNC(=O)[C@H]1C[C@@H]2CN(S(=O)(=O)c3ccc(C)cc3)C[C@@H]2N1C | -10.3%
11 | Cc1nnc2n1CCN(C(=O)c1cc(Br)c(Cl)[nH]1)C2 | 18.85%
12 | Cc1ccc(S(=O)(=O)NC2CNC(=O)C2)cc1C (configuration not stated) | 38.5%
13 | COc1ccc(F)c(CN2CCCC3(CCN(S(C)(=O)=O)C3)C2)c1 (configuration not stated) | 47%
14 | CCOC(=O)N1CC(C)=C(C)CN1C(=O)Nc1ccc(Cl)c(Cl)c1 | 13%
15 | CCS(=O)(=O)c1ccc2c(c1)OCCO2 | 77.8%
16 | O=C(CCN1CCN(c2ccc3nncn3n2)CC1)N1CCCCC1 | -19.9%
17 | CC(C)c1noc(-c2ccc(NCCCC3CCOC3)nc2)n1 (configuration not stated) | 43.9%
18 | Cc1nc2n(n1)CC(NCc1nc(C)c(C)o1)CC2 (configuration not stated) | -67.9%
19 | CCCN1CCC(c2nc3ccc(-c4cccc(F)c4)cn3n2)CC1 | 47.5%
20 | CC1(C)COCCN1C(=O)Cc1cc(Cl)c2c(c1)OCCO2 | -117%
21 | O=C(c1ccncn1)N1C[C@H]2CCC[C@@]2(COCC2CCOCC2)C1 | 64.9%
22 | CN(C)Cc1cnc(C2CCN(C(=O)c3cc(F)cc(F)c3)C2)[nH]1 (configuration not stated) | 2.05%
23 | CCN1CCN(C(=O)Cn2ncc3c2c(C)nn3C(C)C)CC1 | 15.9%
24 | Cc1nc(C2CCN(C(=O)COC(C)C)CC2)cc(N2CCOCC2)n1 | 3.96%

Row | SMILES | INHIBITION
25 | Cc1cc(C(F)(F)F)nn1CCCNC(=O)C1CCCC1 | 43.2%
26 | CCCc1nc(N[C@H]2COC[C@@H]2N2CCCCC2)c2cnn(C)c2n1 | -19.8%
27 | Cc1ncsc1COC(=O)c1cccc2c1OCCO2 | 77.9%
28 | Cc1nc(C)c(C(=O)N2CCc3ccc(F)cc3C2C)o1 (configuration not stated) | -11.6%
29 | Cc1cc(C(=O)N2CCO[C@H]3[C@H](OCCN(C)C)CC[C@@H]32)c(C)[nH]1 | 24.3%
30 | Cc1cc(C)c(CNC(=O)N2CCCC2c2ccc(F)cc2)c(=O)[nH]1 (configuration not stated) | 34.7%
31 | N#Cc1nccnc1N1CCC(OCCCc2ccccc2)C1 (configuration not stated) | 72.3%
32 | NC1CCc2nc(-c3cccnc3)nc(Nc3ccc(F)cc3)c2C1 (configuration not stated) | 63.85%
33 | CC(=O)N1CCCC2(CCN(Cc3ccc(Cl)c(C(F)(F)F)c3)C2)C1 (configuration not stated) | -18.5%
34 | O=C(NCC1Cn2nnc(-c3ccoc3)c2CO1)c1ccc[nH]1 (configuration not stated) | 27.4%
35 | O=C1CCC[C@]2(CN(S(=O)(=O)N3CCCCC3)C[C@H]2c2cccnc2)N1 | 17.4%
36 | N#Cc1c(N)nc2c(c1-c1c[nH]nc1C1CCCCC1)CC(N)CC2 (configuration not stated) | -2.43%
37 | O=C(NCc1nnc2n1C(C(=O)NC1CC1)CC2)c1ccc(Cl)cc1Cl (configuration not stated) | 44.9%
38 | CS(=O)(=O)c1ccc(CN2CCCC3(C2)C(=O)Nc2ccccc23)cc1 (configuration not stated) | 69%
39 | COCCCN1CCCN(C(C)C(=O)Nc2ccnn2C(C)C)CC1 (configuration not stated) | 0.139%
40 | CCc1nccn1CC(=O)N1CCN(C2CCc3ccccc3C2)CC1 (configuration not stated) | 57.9%
41 | O=C(c1ccncc1F)N1Cc2nc(CN3CCCCC3)oc2C1 | 51.2%
42 | CSCCC(=O)N1CCN(CC(C)(C)O)CC1 | -94.3%
43 | Cc1cc(C(=O)NCc2cccnc2N2CCCC(O)C2)c(C)o1 (configuration not stated) | 55%
44 | CC(C)n1ccnc1CN1CCCN(C(=O)c2cnc[nH]2)CC1 | 46.3%
45 | Cc1nc(C)c(C(=O)N2CCCC(c3cnccn3)C2)s1 (configuration not stated) | 11.1%
46 | O=S(=O)(Cc1ccccc1F)NCCN1CCOCC1 | -11.9%
47 | COC(=O)CN1CCSC(c2ccccc2)C1 (configuration not stated) | 48.2%
48 | Cc1cnn(CCNCC(=O)N2CCN(c3ccccc3)CC2)c1 | -3.48%

Row | SMILES | INHIBITION
49 | O=C(CCn1cnnn1)N1CCCC(CO)(CCCc2ccccc2)C1 (configuration not stated) | 23.1%
50 | Cc1ccc(C(=O)N(C)Cc2cscn2)c(=O)[nH]1 | 15%
51 | CN(C)C[C@]12COC[C@H]1CN(C(=O)Cc1ccc3c(c1)OCO3)C2 | 23.5%
52 | CNC(=O)[C@@]12CCO[C@@H]1CCN(Cc1scnc1C)C2 | 19%
53 | CN(C)CCNC(=O)c1ccn(-c2ccc3ccccn23)n1 | 13.6%
54 | CC(O)CN1CCN(C(=O)c2cnn(-c3ccccc3Cl)c2)CC1 (configuration not stated) | 32%
55 | Cc1ccc(NC2CCCN(C3Cc4ccccc4C3)C2)nn1 (configuration not stated) | 34.9%
56 | CCc1nc(C2CCCN2CCCS(=O)(=O)c2ccccc2)no1 (configuration not stated) | 51.2%
57 | O=C(Nc1cccnc1)NC1CCN(c2ccccc2OC(F)F)C1 (configuration not stated) | 56.6%
58 | CCCN(CC1COc2ccccc2O1)C(=O)C1=NN(C)C(=O)CC1 (configuration not stated) | 42.4%
59 | O=C(Cc1ccc2c(c1)CCC2)NCCNc1ncccn1 | 45.9%
60 | Cc1cccc(CN2CCN(c3ncnc4[nH]ccc34)CC2CCO)n1 (configuration not stated) | 58.1%
61 | CN(C)CCO[C@@H]1CC[C@H]2[C@H]1OCCN2C(=O)c1ccc(F)cc1 | 42.1%
62 | Oc1cc(CN2CCC(O)(Cn3ccnc3)CC2)nc2c(Cl)cccc12 | 27.6%
63 | O=C(Nc1cnn(C2CCOCC2)c1)c1ccc2c(c1)OCO2 | -38.6%
64 | CC(C)CN(Cc1ccccn1)Cc1ccccc1OCC(=O)O | 54.4%
65 | Cc1cnn(CC2CCCN2CCCS(=O)(=O)N(C)C)c1 (configuration not stated) | 2.97%
66 | CCOCCOC(C)C(=O)Nc1ccnn1-c1ccccc1C (configuration not stated) | 39.7%
67 | CN(C)C(=O)Cc1nc(CN2CCCC2Cn2cccn2)cs1 (configuration not stated) | 47.9%
68 | CCC1(CC)CC(=O)N(CC(O)c2cccc(Br)c2)C1=O (configuration not stated) | -8%
69 | CC(=O)c1cccc(NC(=O)Cn2cc(-c3ccccc3)ncc2=O)c1 | 17%
70 | CN(Cc1cnn(C)c1)C(=O)CCC(=O)c1ccc2c(c1)OCCO2 | 5.48%
71 | CN1CCc2[nH]nc(C(=O)N3CCC4(CCCO4)CC3)c2C1 | 71.2%
72 | CCCn1nc2c(cc1=O)CN(Cc1cc(C)on1)CC2 | 40.1%
